The whole screen tested about 1,300 compounds, of which about 750 (58%) were called active. This is one part of the list. A number with no mark means an inactive call.
Molecular target: Sulfhydryl oxidase 1 (Homo sapiens) (UniProt O00391)
Test: QSOX1 enzyme inhibitors, primary screen, biochemical, ROS-Glo H2O2 luminescence, HTS (AID 1347418)
Settings: recombinant QSOX1, ROS-Glo H2O2 luminescence; at 12.5 µM; hits give high values; active = any value above zero

Sequence of Sulfhydryl oxidase 1 (Homo sapiens) (O00391 whole entry, looked up): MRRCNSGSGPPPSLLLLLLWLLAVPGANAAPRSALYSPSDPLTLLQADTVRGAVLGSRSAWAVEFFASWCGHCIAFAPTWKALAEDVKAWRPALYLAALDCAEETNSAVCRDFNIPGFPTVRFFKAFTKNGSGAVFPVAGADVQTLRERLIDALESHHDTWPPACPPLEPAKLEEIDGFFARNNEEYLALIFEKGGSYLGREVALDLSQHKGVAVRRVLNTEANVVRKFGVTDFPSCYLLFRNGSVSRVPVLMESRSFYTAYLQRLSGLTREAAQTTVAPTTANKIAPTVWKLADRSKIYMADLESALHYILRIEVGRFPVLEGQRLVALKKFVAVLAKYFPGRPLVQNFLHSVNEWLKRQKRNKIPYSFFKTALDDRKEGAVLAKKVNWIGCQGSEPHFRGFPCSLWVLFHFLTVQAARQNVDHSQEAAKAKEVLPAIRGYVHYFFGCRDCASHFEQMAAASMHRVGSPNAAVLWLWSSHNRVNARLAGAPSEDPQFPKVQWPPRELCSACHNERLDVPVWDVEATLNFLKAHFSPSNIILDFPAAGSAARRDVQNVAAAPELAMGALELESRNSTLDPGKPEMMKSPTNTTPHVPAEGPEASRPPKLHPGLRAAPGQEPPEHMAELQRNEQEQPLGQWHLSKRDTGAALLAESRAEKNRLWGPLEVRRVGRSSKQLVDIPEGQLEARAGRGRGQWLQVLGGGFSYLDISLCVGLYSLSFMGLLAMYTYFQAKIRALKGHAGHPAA

Row | Structure (SMILES) | inhibition
1 | CC(N)(Cc1ccc(O)c(O)c1)C(=O)O (centres undefined) | 2.4% (active)
2 | Cn1cnc2c1c(=O)[nH]c(=O)n2C | 3.2% (active)
3 | C[C@@]1(C2CCCC2)Cc2cc(OCC(=O)O)c(Cl)c(Cl)c2C1=O | -4.6%
4 | N[C@@H](Cn1ccc(=O)c(O)c1)C(=O)O | -3.8%
5 | NCCS | 3.5% (active)
6 | CCN(CC)CCNC(=O)c1cc(Cl)c(N)cc1OC | -4.7%
7 | Nc1cc(Cl)c(NC2=NCCN2)c(Cl)c1 | -2.8%
8 | CN1CCN2c3ccccc3Cc3ccccc3C2C1 (centres undefined) | -1.9%
9 | O=C1N=C(O)C(c2ccccc2)(c2ccccc2)N1 | -3.8%
10 | COc1cccc(OC)c1OCCNCC1CSc2ccccc2O1 (centres undefined) | -0.7%
11 | COc1ccccc1N1CCN(CC(O)COc2cccc3ccccc23)CC1 (centres undefined) | 8.9% (active)
12 | Nc1ccc(-c2nc3ccc(-c4nc5ccc(N)cc5[nH]4)cc3[nH]2)cc1 | 44.6% (active)
13 | NC[C@@H]1O[C@H](c2ccccc2)Cc2c1ccc(O)c2O | 11% (active)
14 | Cc1cccc(C)c1OCC(C)N (centres undefined) | -0.4%
15 | Cc1c(OCC(F)(F)F)ccnc1CS(=O)c1nc2ccccc2[nH]1 (centres undefined) | -0.2%
16 | CCN(CC)CCOCCOC(=O)C1(c2ccccc2)CCCC1 | 6.3% (active)
17 | CSc1ccccc1N1CCN(CCCCCC(=O)NC2CCCc3ccccc32)CC1 (centres undefined) | -1.2%
18 | CCCCCC(O)CCCC(=O)O (centres undefined) | 1.1% (active)
19 | Oc1ccc(O)cc1 | 11.1% (active)
20 | c1ccc2c(c1)CCCC2C1=NCCN1 (centres undefined) | -3.7%
21 | CCn1nc(C(=O)O)c(=O)c2cc3c(cc21)OCO3 | 3.1% (active)
22 | O=Nc1ccc2oc(=O)ccc2c1 | 16.8% (active)

Row | Structure (SMILES) | inhibition
23 | O=c1[nH]cnc2[nH]ncc12 | 7.1% (active)
24 | CCN(CC)C(=S)SSC(=S)N(CC)CC | 14.5% (active)
25 | COc1cc(Cc2cnc(N)nc2N)cc(OC)c1OC | 0.5% (active)
26 | C[C@H](NC(=O)/C(C#N)=C/c1ccc(O)c(O)c1)c1ccccc1 | 24.4% (active)
27 | CCN(CC)CCn1c(=O)c(Cc2ccc(OC)cc2)nc2ccccc21 | 1.7% (active)
28 | O=C(c1cc(O)c(O)c([N+](=O)[O-])c1)c1ccccc1F | 14.2% (active)
29 | COCCOC(=O)C1=C(C)NC(C)=C(C(=O)OC(C)C)C1c1cccc([N+](=O)[O-])c1 (centres undefined) | -2.5%
30 | O=C(O)CCC(=O)N1CCCC1C(=O)O (centres undefined) | 4.1% (active)
31 | NC[C@@H]1O[C@H](C23CC4CC(CC(C4)C2)C3)Cc2c1ccc(O)c2O | 17.8% (active)
32 | CC(C)NCC(O)COc1cccc2ccccc12 (centres undefined) | -1.6%
33 | CC1=C(CC(=O)O)c2cc(F)ccc2/C1=C\c1ccc(S(C)(=O)=O)cc1 | 3.1% (active)
34 | COc1ccc(C2CNC(=O)C2)cc1OC1CCCC1 (centres undefined) | -7.5%
35 | CCOC(=O)C(C)(C)Oc1ccc(Cl)cc1 | -1.7%
36 | CCCCNc1cc(C(=O)O)cc(S(N)(=O)=O)c1Oc1ccccc1 | -3.4%
37 | CCN(CC)CCCCCCCCOC(=O)c1cc(OC)c(OC)c(OC)c1 | 6.2% (active)
38 | NC[C@H](O)c1ccc(O)c(O)c1 | 9.5% (active)
39 | CCCNC(C)C(=O)Nc1ccccc1C (centres undefined) | -4.7%
40 | COc1ccc(-c2cc3ncc(C)n3c(Nc3ncccc3C(N)=O)n2)cc1OC | -0.2%
41 | CCC1C(=O)OCC1Cc1cncn1C (centres undefined) | 5.6% (active)
42 | C[C@](Cc1ccc(O)c(O)c1)(NN)C(=O)O | 10.8% (active)
43 | Clc1cccc(Cl)c1NC1=NCCN1 | -1.9%
44 | OCC1O[C@H]([S-])[C@@H](O)C(O)[C@@H]1O.[Au+] (some centres undefined) | 2.4% (active)

Row | Structure (SMILES) | inhibition
45 | CC(C)C[C@H]1C(=O)N2CCC[C@H]2[C@]2(O)O[C@](NC(=O)[C@@H]3C=C4c5cccc6[nH]c(Br)c(c56)C[C@H]4N(C)C3)(C(C)C)C(=O)N12 | 4% (active)
46 | CCCn1c(=O)c2[nH]c(-c3ccc(OCC(=O)NCCN)cc3)nc2n(CCC)c1=O | 0.5% (active)
47 | C[C@]12CCC(=O)C=C1CC[C@@H]1[C@@H]2C(=O)C[C@@]2(C)[C@H]1CC[C@]2(O)C(=O)CO | 4.5% (active)
48 | Cn1cnc([N+](=O)[O-])c1Sc1ncnc2nc[nH]c12 | 0.2% (active)
49 | COc1ccc2c(c1)c(CC(=O)O)c(C)n2C(=O)c1ccccc1 | -3.5%
50 | OCCN1CCN(CCCN2c3ccccc3Sc3ccc(C(F)(F)F)cc32)CC1 | 43.6% (active)
51 | NCCc1cnc[nH]1 | -5%
52 | COc1cc2c(cc1OC)-c1cc(=Nc3c(C)cc(C)cc3C)n(C)c(=O)n1CC2 | -1.4%
53 | CCN1CCC[C@H]1CNC(=O)c1cc(S(N)(=O)=O)ccc1OC | -1.2%
54 | O=C(CCCN1CCC(O)(c2cccc(C(F)(F)F)c2)CC1)c1ccc(F)cc1 | -4.6%
55 | Nc1c2c(nc3ccccc13)CCCC2 | -3.1%
56 | CCC1(c2ccccc2)C(=O)NCNC1=O | 2.4% (active)
57 | Clc1ccc(N2CCN(Cc3c[nH]c4ncccc34)CC2)cc1 | 24.1% (active)
58 | CC(C)(C)[C@]1(O)CCN2C[C@H]3c4ccccc4CCc4cccc(c43)[C@@H]2C1 | -0.1%
59 | CC12CC3CC(C)(C1)CC(N)(C3)C2 | 3.5% (active)
60 | CCOC(=O)C1=C(C)NC(C)=C(C(=O)OC)C1c1cccc([N+](=O)[O-])c1 (centres undefined) | 1% (active)
61 | COC(=O)C1=CO[C@@H](O)[C@@H]2C(CO)=CC[C@H]12 | -3.2%
62 | Cc1cnc(NC(=O)C2=C(O)c3ccccc3S(=O)(=O)N2C)s1 | 5.4% (active)
63 | CC(=O)N1CCN(c2ccc(OC[C@H]3CO[C@](Cn4ccnc4)(c4ccc(Cl)cc4Cl)O3)cc2)CC1 | 9.3% (active)
64 | Nn1nnc2ccccc21 | 0.7% (active)

From PubChem BioAssay AID1347418 (Sanford-Burnham Center for Chemical Genomics, 2020)
